The results in this text go back to PubChem BioAssay AID2316 (Broad Institute, 2010).

SMILES strings stand for the structures. Out of some 29,000 compounds screened, fewer than 10 were called active. These entries were drawn from the full list. Unmarked numbers belong to inactive results. No rule for the calls is given here.

The nature of this experiment: activators reversing PD-1 mediated T-cell inhibition, primary screen, luminescence, primary human CD4 T cells, PD-L1 beads (AID 2316).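 Also: 0% = median vehicle wells and 100% = positive control.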 To be noted: CellTiter-Glo 96 h, stronger effect = higher value.
Regarding `O=C(Nc1cccs1)N1CCN(C(=O)C2CCCO2)CC1` (centres undefined), the activation is -0.0221%.

For the compound `Cc1ccc(NC(=O)CSc2nnc(C)n2-c2ccc(F)cc2)cc1Cl`, the activation was 0.0225%.

For `COc1ccc(S(=O)(=O)Nc2cccc3c2O[C@@H](CN(C)C(=O)Nc2ccccc2)[C@@H](C)CN([C@@H](C)CO)C3=O)cc1`, the activation was -2.12%.

As to `C[C@@H]1CN([C@@H](C)CO)C(=O)c2cc(NS(C)(=O)=O)ccc2O[C@@H]1CN(C)C(=O)Nc1ccc(F)cc1`, the activation is 2.2%.

Regarding `O=C1c2ccccc2S(=O)c2ccccc2S(=O)(=O)N1Cc1ccccc1` (centres undefined), the activation was -5.99%.

On to `Cc1ccc(Cl)cc1NC(=O)CN(c1cccc(Cl)c1C)S(C)(=O)=O`, for which the activation is -5.55%.

`CS(=O)(=O)N(CC(=O)Nc1ccc2ccccc2c1)c1cc(Cl)c(Cl)cc1Cl`: the activation is 1.79%.

As for `COc1ccc(S(=O)(=O)N(C)C[C@H]2Oc3ccc(NS(=O)(=O)c4ccc(F)cc4)cc3C(=O)N([C@H](C)CO)C[C@H]2C)cc1`, the activation was 1.51%.

For `COc1ccc(NC(=O)Nc2ccc3c(c2)C(=O)N([C@H](C)CO)C[C@@H](C)[C@H](CN(C)Cc2ccccc2)O3)cc1`, the activation was -0.421%.

On to `C[C@H]1CN([C@@H](C)CO)C(=O)c2cc(NS(C)(=O)=O)ccc2O[C@H]1CN(C)C(=O)Nc1ccc(C(F)(F)F)cc1`, for which the activation is 0.226%.

Regarding `O=C(NCc1ccccn1)C1CC(c2cccc(Br)c2)=NO1` (centres undefined), the activation is 1.86%.

As for `C[C@H](CO)N1C[C@H](C)[C@@H](CN(C)S(C)(=O)=O)Oc2c(NC(=O)c3ccc(-c4nccs4)cc3)cccc2C1=O`, the activation was 0.392%.

On to `COc1ccc(C(=O)CSc2nc3ccc(OC)cc3[nH]2)cc1`, for which the activation is 0.352%.

Take `Cc1noc(C)c1NC(=O)Nc1ccc2c(c1)C(=O)N([C@@H](C)CO)C[C@H](C)[C@H](CN(C)CC1CCCCC1)O2`: the activation is 1.03%.

Turning to `C[C@@H]1CN([C@H](C)CO)C(=O)Cc2cc(NS(=O)(=O)c3ccc(F)cc3)ccc2O[C@H]1CN(C)C`, the activation was 2.25%.

As to `CS(=O)(=O)N(CC(=O)Nc1cc(Cl)ccc1Cl)c1ccc(Oc2ccccc2)cc1`, the activation was 0.0184%.

In the case of `Cc1ccc(S(=O)(=O)Nc2ccc3c(c2)C(=O)N([C@H](C)CO)C[C@H](C)[C@H](CN(C)Cc2ccc(C(=O)Nc4ccccc4N)cc2)OCCCC[C@@H](C)O3)cc1`, the activation is -0.831%.

For `O=C(Nc1ccccc1Cl)c1ccccc1S(=O)(=O)c1ccccc1[N+](=O)[O-]`, the activation is 1.95%.

As to `CS(=O)(=NS(=O)(=O)c1ccc(OC(F)(F)F)cc1)c1ccc(Cl)cc1` (centres undefined), the activation is 0.43%.

Turning to `O=C1OC(c2ccc(-c3ccccc3)cc2)=N/C1=C\c1ccco1`, the activation is 1.56%.

In the case of `C/C=C/c1ccc(OCCCSc2nc(C)cc(=O)[nH]2)c(OC)c1`, the activation was 2.94%.

With `C[C@H]1CN([C@@H](C)CO)C(=O)Cc2cc(NC(=O)Nc3ccc4c(c3)OCO4)ccc2O[C@H]1CN(C)Cc1ccc(C(=O)Nc2ccccc2N)cc1`, the activation is -2.39%.

Consider `C[C@@H]1CCCCO[C@@H](CN(C)C(=O)C2CCCCC2)[C@@H](C)CN([C@H](C)CO)C(=O)c2cc(NC(=O)c3ccccc3)ccc2O1`, for which the activation was -1.83%.

Turning to `N#Cc1cc2c(nc1SCC(=O)Nc1ccccc1C(F)(F)F)CCCCC2`, the activation was 1.79%.

Take `Cc1noc(C)c1NC(=O)Nc1cccc2c1O[C@@H](CN(C)C(=O)Nc1ccc(C(F)(F)F)cc1)[C@@H](C)CN([C@@H](C)CO)C2=O`: the activation was -0.0327%.

On to `C[C@H](CO)N1C[C@H](C)[C@H](CN(C)S(C)(=O)=O)Oc2ccc(NC(=O)CCCN(C)C)cc2C1=O`, for which the activation is 0.789%.

On to `C[C@H](CO)N1C[C@H](C)[C@H](CN(C)CC2CCCCC2)Oc2ccc(NC(=O)CCCCCC(=O)Nc3ccccc3N)cc2CC1=O`, for which the activation was -0.694%.

With `Cc1cccc(NC(=O)CSc2nc3c(cc2C#N)CCCCC3)c1`, the activation was -3.01%.

As for `O=C(CSc1nnc(-c2ccccc2)c(-c2ccccc2)n1)Nc1ccccc1`, the activation is 1.51%.

`C[C@H]1CN([C@@H](C)CO)C(=O)c2cc(NC(=O)Cn3cnnn3)ccc2O[C@@H]1CN(C)CC1CCCCC1`: the activation is 1.73%.

As to `CCCC1CCC(c2ccc(OC(=O)c3ccco3)cc2)CC1` (centres undefined), the activation is -0.337%.

For `CC(=O)c1c(C)nn(CC(O)COc2ccc3cc(Br)ccc3c2)c1C` (centres undefined), the activation is -6.98%.

`O=C(Nc1ccc(C(=O)OCc2cccc(C(=O)c3ccccc3)c2)cc1)c1ccccc1`: the activation was -0.837%.

Take `O=C(CSc1n[nH]c(-c2ccncc2)n1)Nc1ccccc1F`: the activation is 2.95%.

Regarding `Cc1ccc(NC(=O)CN2C(=O)/C(=C\c3ccccc3)SC2=S)cc1`, the activation was 1.06%.

Take `COC(=O)C1=C(C)NC2=C(C(=O)CC(C)(C)C2)C1c1ccncc1` (centres undefined): the activation is -0.541%.

Consider `C[C@@H]1CN([C@@H](C)CO)C(=O)c2cccc(NS(=O)(=O)c3cccs3)c2O[C@@H]1CN(C)CC1CC1`, for which the activation is 1.15%.

Take `C[C@@H]1CN([C@H](C)CO)C(=O)c2cccc(NC(=O)Nc3ccccc3)c2O[C@H]1CN(C)S(C)(=O)=O`: the activation was 0.424%.

For `C[C@H]1CN([C@@H](C)CO)C(=O)Cc2cc(NC(=O)Nc3cccc4ccccc34)ccc2O[C@@H]1CN(C)S(=O)(=O)c1cn(C)cn1`, the activation was -0.329%.

Consider `CC(C)Cc1ccc(/C=C/C(=O)N2CCCC2)cc1`, for which the activation was -1.3%.

For the compound `C[C@H]1CN([C@@H](C)CO)C(=O)c2cccc(NC(=O)C3CC3)c2O[C@@H]1CN(C)S(=O)(=O)c1ccc(F)cc1`, the activation was -0.218%.

On to `COc1ccc(CN(C)C[C@H]2Oc3c(NS(=O)(=O)c4ccc(C)cc4)cccc3C(=O)N([C@@H](C)CO)C[C@@H]2C)cc1`, for which the activation is -1.26%.

`COc1ccc(CN(C)C[C@@H]2Oc3ccc(NS(=O)(=O)c4ccc(F)cc4)cc3C(=O)N([C@@H](C)CO)C[C@@H]2C)cc1`: the activation is -1.17%.

Take `N#Cc1c(SCC(=O)Nc2ccc(F)cc2Cl)nc2c(c1C(F)(F)F)CCCCC2`: the activation is 0.417%.
